Results filed as inconclusive are left out. Calls of active or inactive are those of the source. Unless noted, calls follow the shape of the dose curve; as a rule, active = well fitted curve in the direction sought with a large enough effect; inconclusive = small, poorly fitted or top-dose-only effect, or another doubt; inactive = no such curve, though single readings can be large; an effect the other way counts as inactive or inconclusive.

In experiment [1] the target is Ubiquitin carboxyl-terminal hydrolase 2 (Homo sapiens) (UniProt O75604). In words: qHTS Validation Assay for Inhibitors of Ubiquitin-specific Protease USP2a Using CHOP2 as the Reporter (AID 463106). Summed up:
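USP2 core (10 nM final) was preincubated with compound 30 min at RT in pH 8.0 Tris/CaCl2/beta-ME/CHAPS buffer. Ub-CHOP2 and reporter substrate (25 nM final each) were then added, with fluorescence (Ex 485/Em 531) read after 60 min. Data were normalized to NEM full inhibition and fitted to concentration-response curves.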

Experiment [2] addresses DNA polymerase III PolC-type (Bacillus subtilis (strain 168)) (UniProt P13267). Kind of experiment: qHTS Validation Assay for the Inhibitors of DNA Replication in Gram-Positive Bacteria (AID 485295).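 Also: reconstituted holoenzyme with PolC plus beta clamp SSB and primase; PicoGreen fluorescence of double-stranded DNA made on primed circular M13 template; series mostly up to about 57 µM.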 The method in brief: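 Primed replication of single-stranded M13Gori by a four-protein B. subtilis holoenzyme is measured at room temperature. Double-stranded product is quantified by PicoGreen fluorescence after an EDTA stop; inhibition is scaled between DMSO and EDTA controls.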

For experiment [3], the target named is Tumor susceptibility gene 101 protein (Homo sapiens) (UniProt Q99816). Kind of experiment: qHTS Validation Assay for Iinhibitors of HIV-1 Budding by Blocking the Interaction of PTAP/TSG101 (AID 485342; calls by dose curve). Summed up:
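Fluorescence anisotropy measured PTAP-Tsg101 interaction. Final concentrations were 10 uM protein domain and 50 nM labeled peptide, equilibrated 20 min at room temperature.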

Experiment [4] in a line: qHTS Validation Assay to Find Inhibitors of Chronic Active B-Cell Receptor Signaling (AID 485345; active = well fitted curve in the direction sought with a large enough effect in the main read-out, with a control signal flat, not every such curve was filed as active). Summed up:
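TMD8 ABC-DLBCL cells stably carrying doxycycline-inducible IkappaBalpha–green luciferase fusion plus unfused red luciferase; compounds 46 uM to 3 nM, 4 h at 37C with doxycycline. Corrected green/red luminescence ratio normalized to 10 uM MG-132 and basal cell wells; curves fitted.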

In experiment [5] the target is Beta-2 adrenergic receptor (Homo sapiens) (UniProt P07550). Kind of experiment: qHTS validation assay of beta-arrestin-biased ligands of beta2-adrenergic receptor (AID 485366). The method in brief:
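Luminescence from a tTA-responsive luciferase, induced when recombinant beta-arrestin is recruited to recombinant beta2-AR, served as the agonism signal. Cells were exposed to compound for 18 hr at 37 degrees C; titrations spanned up to 46 microM.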

A short description of experiment [6]: Quantitative high throughput screen for delayed death inhibitors of the malarial parasite plastid, 96 hour incubation (AID 488745). Also: nearly all actives have a fitted effect of over 70% in size. Also: potency is read from the fitted curve at half-maximal effect. The method in brief:
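Luciferase-expressing P. falciparum in erythrocytes (2% hematocrit, 0.1% parasitemia) incubated with compound for 96 h at 37 C, 5% CO2, in RPMI 1640 with 0.5% Albumax. Growth inhibition read as decreased luminescence.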

Experiment [7] concerns the target Thioredoxin reductase 1, cytoplasmic (Rattus norvegicus) (UniProt O89049). In words: qHTS Assay for Substrates of Mammalian Selenoprotein Thioredoxin Reductase 1 (TrxR1) (AID 488772).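 Also: NADPH fluorescence in the first read after selenite addition and not the 8 min delta; series mostly up to about 57 µM; a drop in NADPH fluorescence below the no-compound background marks a TrxR1 substrate.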 Summed up: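 Quantitative HTS in Tris-HCl buffer at pH 7.5 with EDTA and Tween-20, using rat TrxR1, 400 uM NADPH and 400 uM selenite (final). A fall in initial NADPH fluorescence relative to background marked substrate behaviour.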

The target is the same in experiment [8]. In words: qHTS Assay for Inhibitors of Mammalian Selenoprotein Thioredoxin Reductase 1 (TrxR1) (AID 488773). Also: nearly all actives have a fitted effect of over 40% in size. Also: potency is read from the fitted curve at half-maximal effect. The conditions noted are these: Potency: inhibition. Summed up:
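Steps: enzyme (90 nM) plus NADPH (400 uM final), 5 min at ~22 deg C; compound added, 15 min; selenite (400 uM final) added; fluorescence followed for 8 min. Concentration-response curves derived from the normalized delta values.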

For experiment [9], the target named is Flap endonuclease 1 (Homo sapiens) (UniProt P39748). Kind of experiment: qHTS Validation Assay for the Inhibitors of Human Flap endonuclease 1 (FEN1) (AID 488816). The method in brief: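 Human FEN1 (10 nM) preincubated 15 min at room temperature with compounds, then flap DNA substrate added at 50 nM final. Fluorescence read at 0 and 15 min; concentration-response fitted with four-parameter Hill equation.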
Flap endonuclease 1 (Homo sapiens), sequence (P39748 whole entry, looked up): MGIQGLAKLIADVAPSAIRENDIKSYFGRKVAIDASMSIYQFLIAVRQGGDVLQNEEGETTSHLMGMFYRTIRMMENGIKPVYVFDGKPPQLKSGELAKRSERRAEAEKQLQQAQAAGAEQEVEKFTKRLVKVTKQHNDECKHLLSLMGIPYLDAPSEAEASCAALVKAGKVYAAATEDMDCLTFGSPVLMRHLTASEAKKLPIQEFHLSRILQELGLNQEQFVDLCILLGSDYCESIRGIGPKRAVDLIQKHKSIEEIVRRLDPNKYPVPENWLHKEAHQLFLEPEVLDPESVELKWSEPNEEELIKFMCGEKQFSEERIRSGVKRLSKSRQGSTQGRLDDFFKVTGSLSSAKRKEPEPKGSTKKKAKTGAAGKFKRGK

Experiment [10] deals with M-phase phosphoprotein 8 (Homo sapiens) (UniProt Q99549). Kind of experiment: qHTS Validation Assay for Inhibitors for MPP8 Chromodomain Interactions with Methylated Histone Tails (AID 488949). Also: nearly all actives have a fitted effect of over 55% in size. Also: potency is read from the fitted curve at half-maximal effect. The method in brief: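 Disruption of the preformed MPP8–trimethyl-H3K9 peptide complex (both 50 nM, 30 min, RT) is measured after 30 min compound exposure, using AlphaScreen proximity beads; aurintricarboxylic acid titration serves as plate control.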
M-phase phosphoprotein 8 (Homo sapiens), sequence (Q99549 whole entry, looked up): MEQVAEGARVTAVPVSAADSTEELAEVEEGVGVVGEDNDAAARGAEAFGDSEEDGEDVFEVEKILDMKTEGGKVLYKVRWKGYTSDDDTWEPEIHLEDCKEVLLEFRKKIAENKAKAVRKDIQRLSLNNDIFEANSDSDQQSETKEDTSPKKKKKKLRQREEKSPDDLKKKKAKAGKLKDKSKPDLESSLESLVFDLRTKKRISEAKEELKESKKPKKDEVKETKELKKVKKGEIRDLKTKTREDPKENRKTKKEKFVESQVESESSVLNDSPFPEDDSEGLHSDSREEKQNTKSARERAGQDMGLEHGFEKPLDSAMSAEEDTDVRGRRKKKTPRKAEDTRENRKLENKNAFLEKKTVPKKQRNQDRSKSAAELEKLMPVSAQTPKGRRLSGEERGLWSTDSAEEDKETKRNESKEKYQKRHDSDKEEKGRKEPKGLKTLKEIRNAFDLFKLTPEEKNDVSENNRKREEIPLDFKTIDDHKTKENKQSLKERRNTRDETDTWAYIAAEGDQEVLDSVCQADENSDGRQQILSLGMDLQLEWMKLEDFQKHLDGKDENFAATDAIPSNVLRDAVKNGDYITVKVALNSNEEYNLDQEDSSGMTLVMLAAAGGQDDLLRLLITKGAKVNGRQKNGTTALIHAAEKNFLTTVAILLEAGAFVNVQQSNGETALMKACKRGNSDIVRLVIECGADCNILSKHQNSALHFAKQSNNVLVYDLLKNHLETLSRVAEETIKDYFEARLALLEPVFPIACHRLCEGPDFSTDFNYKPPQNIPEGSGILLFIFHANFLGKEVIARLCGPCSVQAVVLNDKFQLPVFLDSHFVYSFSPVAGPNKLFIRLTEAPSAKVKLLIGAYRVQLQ

Experiment [11] has as its target Chromobox protein homolog 1 (Homo sapiens) (UniProt P83916). In words: qHTS Validation Assay for Inhibitors of HP1-beta Chromodomain Interactions with Methylated Histone Tails (AID 488953). Also: nearly all actives have a fitted effect of over 50% in size. Also: potency is read from the fitted curve at half-maximal effect. The method in brief: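 HP1-beta (50 nM) preformed 30 min with biotinylated H3(1-18)K9me3 peptide (50 nM) in PBS pH 7.4, 0.01% Tween-20. Compounds added for 30 min at room temperature. Complex disruption read by AlphaScreen with streptavidin donor/nickel chelate acceptor beads (10 ug/mL each).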

Experiment [12] concerns the target Methanococcus maripaludis chaperonin (MmCpn) (UniProt Q6LX38). Kind of experiment: High-Throughput Screening for Modulators of Cytosolic Chaperonin Activity: MmCpn Primary Screen (AID 488978).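 Also: 50 nM MmCpn enzyme hydrolysing 30 µM ATP at 37 °C.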 The method in brief: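 Measures ATPase turnover of the M. maripaludis chaperonin (50 nM final) against 30 uM ATP over 10 min at 37C, with compound added 5 min beforehand at room temperature. ADP is quantified by HTRF immunodetection.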

Experiment [13] concerns the target Thyrotropin receptor (Homo sapiens) (UniProt P16473). Kind of experiment: qHTS Assay for Antagonists of the Thyroid Stimulating Hormone Receptor (AID 488980). Also: series mostly up to about 58 µM. Summed up:
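Cells expressing human TSHR (HEK293) are dispensed in HBSS/HEPES containing 70 uM RO 20-1724, compound is added, then TSH at EC80 (4 nM final). Antibody in lysis buffer follows, 30 minutes at room temperature before HTRF detection.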

Experiment [14] concerns the target D(1A) dopamine receptor (Homo sapiens) (UniProt P21728). Kind of experiment: HTS Assay for Allosteric Agonists of the Human D1 Dopamine Receptor: Primary Screen for Agonists (AID 488981). Summed up: (§1)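 Tetracycline-induced HEK293 Trex D1 cells with forced coupling to calcium, loaded with no-wash calcium dye; kinetic fluorescence read 180 s after compound addition for agonism, then a further 180 s after an EC20 dopamine challenge for potentiation.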

Experiment [15] has the same target. Kind of experiment: HTS Assay for Allosteric Agonists of the Human D1 Dopamine Receptor: Primary Screen for Potentiators (AID 488982). The method in brief: as §1
The target is the same in experiment [16]. In words: HTS Assay for Allosteric Agonists of the Human D1 Dopamine Receptor: Primary Screen for Antagonists (AID 488983).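 Also: calcium flux response to an EC80 dopamine challenge measured with no-wash dye; nearly all actives have a fitted effect of over 65% in size.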 The method in brief:
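Tetracycline-induced HEK293 T-REx D1 line, force-coupled to calcium flux, read with no-wash calcium dye. Compound added after 10 s baseline, read 180 s for agonism, then EC80 dopamine added and read a further 180 s.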

Experiment [17] deals with ATP-dependent 6-phosphofructokinase (Trypanosoma brucei brucei) (UniProt O15648). In words: qHTS Validation Assay to Find Inhibitors of T. brucei phosphofructokinase (AID 485368). The method in brief:
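Activity was normalized between 1x (1.25 nM) PFK wells as no inhibition and enzyme-free wells as full inhibition, from luminescence after ADP-Glo detection of ADP made from 0.5 mM F6P and 0.1 mM ATP over 45 min.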

Experiment [18] in a line: Quantitative high throughput screen for delayed death inhibitors of the malarial parasite plastid, 48 hour incubation (AID 488752). Also: nearly all actives have a fitted effect of over 65% in size. Summed up: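 Erythrocytes infected with firefly luciferase-expressing P. falciparum (2% hematocrit, 0.1% parasitemia) cultured with compound for 48 h at 37 C, 5% CO2, in RPMI 1640/0.5% Albumax. Growth inhibition read as loss of luminescence.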

For experiment [19], the target named is Transient receptor potential cation channel subfamily V member 1 (Homo sapiens) (UniProt Q8NER1). Kind of experiment: HTS Assay for Compounds that Act as Enhancers of the Vanilloid Receptor 1 (AID 488979). The method in brief:
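TRPV1 cells loaded with Fluo-8 calcium dye; compound added and Ca2+ signal (ex 480/em 520 nm) followed 3 min, then capsaicin at EC20 added and read 2 more min to detect enhancement.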

Beta-2 adrenergic receptor (Homo sapiens), sequence (P07550 whole entry, looked up): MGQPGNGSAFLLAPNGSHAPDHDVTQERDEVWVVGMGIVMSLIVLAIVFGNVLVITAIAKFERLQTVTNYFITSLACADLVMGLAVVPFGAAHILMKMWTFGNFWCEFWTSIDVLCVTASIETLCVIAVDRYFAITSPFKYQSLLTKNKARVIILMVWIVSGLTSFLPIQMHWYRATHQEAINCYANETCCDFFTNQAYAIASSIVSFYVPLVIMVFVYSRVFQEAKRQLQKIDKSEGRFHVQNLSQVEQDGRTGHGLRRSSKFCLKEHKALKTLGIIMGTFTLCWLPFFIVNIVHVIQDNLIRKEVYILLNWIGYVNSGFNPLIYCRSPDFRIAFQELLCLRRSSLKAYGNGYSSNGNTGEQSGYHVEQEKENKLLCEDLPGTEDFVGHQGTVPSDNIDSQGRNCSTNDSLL
Thyrotropin receptor (Homo sapiens), sequence (P16473 whole entry, looked up): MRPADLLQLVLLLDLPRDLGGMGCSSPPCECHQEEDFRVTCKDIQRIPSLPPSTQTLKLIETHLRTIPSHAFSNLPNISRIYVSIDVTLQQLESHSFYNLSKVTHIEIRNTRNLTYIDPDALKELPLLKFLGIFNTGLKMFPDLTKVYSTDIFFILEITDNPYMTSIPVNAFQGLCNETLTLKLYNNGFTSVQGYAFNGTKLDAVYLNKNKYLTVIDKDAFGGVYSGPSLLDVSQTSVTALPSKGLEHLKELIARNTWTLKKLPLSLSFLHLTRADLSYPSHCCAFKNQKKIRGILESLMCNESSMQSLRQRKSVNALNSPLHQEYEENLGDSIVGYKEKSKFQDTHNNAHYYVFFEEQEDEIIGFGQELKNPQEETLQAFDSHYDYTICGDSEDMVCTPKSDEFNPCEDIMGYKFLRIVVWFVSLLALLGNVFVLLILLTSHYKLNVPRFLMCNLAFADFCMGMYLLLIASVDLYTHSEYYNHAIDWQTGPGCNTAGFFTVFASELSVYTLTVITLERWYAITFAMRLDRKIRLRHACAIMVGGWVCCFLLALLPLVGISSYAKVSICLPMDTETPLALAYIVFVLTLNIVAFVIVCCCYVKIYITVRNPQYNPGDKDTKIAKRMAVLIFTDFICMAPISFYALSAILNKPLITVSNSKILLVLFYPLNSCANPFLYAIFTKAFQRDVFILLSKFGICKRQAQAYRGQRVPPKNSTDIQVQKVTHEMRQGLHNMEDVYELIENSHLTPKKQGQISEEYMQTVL
Chromobox protein homolog 1 (Homo sapiens), sequence (P83916 whole entry, looked up): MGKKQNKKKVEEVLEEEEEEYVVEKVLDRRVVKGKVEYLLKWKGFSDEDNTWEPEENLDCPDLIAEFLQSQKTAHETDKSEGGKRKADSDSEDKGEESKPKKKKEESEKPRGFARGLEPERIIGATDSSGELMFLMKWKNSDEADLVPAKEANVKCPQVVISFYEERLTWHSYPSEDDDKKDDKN
Transient receptor potential cation channel subfamily V member 1 (Homo sapiens), sequence (Q8NER1 whole entry, looked up): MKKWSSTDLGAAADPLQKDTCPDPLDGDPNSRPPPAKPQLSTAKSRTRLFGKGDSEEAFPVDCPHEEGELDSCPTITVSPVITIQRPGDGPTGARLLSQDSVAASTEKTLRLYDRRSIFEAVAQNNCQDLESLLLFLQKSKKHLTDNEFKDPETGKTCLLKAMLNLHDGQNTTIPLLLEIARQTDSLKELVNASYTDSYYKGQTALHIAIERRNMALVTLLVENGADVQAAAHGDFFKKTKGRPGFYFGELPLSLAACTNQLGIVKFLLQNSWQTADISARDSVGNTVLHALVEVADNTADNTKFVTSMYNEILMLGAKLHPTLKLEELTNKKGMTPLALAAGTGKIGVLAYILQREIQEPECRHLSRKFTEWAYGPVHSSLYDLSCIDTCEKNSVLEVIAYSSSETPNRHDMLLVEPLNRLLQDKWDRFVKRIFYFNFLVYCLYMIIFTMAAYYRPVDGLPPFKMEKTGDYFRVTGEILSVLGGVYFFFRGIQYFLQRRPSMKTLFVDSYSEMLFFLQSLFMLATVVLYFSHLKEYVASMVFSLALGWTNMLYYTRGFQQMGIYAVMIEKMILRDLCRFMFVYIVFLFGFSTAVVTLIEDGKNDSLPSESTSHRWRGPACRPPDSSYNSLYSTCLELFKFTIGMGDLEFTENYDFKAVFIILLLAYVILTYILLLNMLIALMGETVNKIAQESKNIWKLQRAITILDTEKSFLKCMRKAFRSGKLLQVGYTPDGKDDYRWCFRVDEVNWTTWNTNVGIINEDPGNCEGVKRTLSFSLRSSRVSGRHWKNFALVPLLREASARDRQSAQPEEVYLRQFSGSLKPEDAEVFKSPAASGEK
Ubiquitin carboxyl-terminal hydrolase 2 (Homo sapiens), sequence (O75604 whole entry, looked up): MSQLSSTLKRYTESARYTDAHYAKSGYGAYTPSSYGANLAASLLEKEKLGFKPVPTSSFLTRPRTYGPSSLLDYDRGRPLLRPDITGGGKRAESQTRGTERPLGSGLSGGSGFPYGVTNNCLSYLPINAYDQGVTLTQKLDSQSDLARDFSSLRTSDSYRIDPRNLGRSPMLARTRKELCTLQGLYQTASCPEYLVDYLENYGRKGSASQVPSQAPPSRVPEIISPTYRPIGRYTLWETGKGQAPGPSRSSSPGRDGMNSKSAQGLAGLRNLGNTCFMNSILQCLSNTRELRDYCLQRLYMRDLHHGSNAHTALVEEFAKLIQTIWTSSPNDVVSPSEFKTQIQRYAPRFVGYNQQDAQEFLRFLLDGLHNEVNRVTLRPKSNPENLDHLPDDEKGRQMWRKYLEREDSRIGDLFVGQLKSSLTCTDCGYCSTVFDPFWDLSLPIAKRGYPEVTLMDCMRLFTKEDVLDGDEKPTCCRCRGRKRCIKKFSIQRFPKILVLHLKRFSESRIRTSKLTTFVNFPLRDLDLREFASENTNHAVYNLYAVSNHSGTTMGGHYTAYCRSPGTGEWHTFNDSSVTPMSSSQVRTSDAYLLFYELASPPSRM
Tumor susceptibility gene 101 protein (Homo sapiens), sequence (Q99816 whole entry, looked up, the tested form may be a part): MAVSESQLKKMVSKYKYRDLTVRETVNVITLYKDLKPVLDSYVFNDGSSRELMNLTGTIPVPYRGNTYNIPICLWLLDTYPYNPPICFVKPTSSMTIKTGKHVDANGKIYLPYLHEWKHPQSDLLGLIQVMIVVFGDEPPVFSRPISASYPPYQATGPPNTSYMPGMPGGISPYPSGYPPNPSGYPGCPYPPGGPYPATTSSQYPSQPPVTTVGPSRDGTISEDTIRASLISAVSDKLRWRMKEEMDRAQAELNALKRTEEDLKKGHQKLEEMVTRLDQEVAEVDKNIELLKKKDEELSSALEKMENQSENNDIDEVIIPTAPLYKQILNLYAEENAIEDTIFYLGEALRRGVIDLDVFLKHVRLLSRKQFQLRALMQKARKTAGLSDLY
ATP-dependent 6-phosphofructokinase (Trypanosoma brucei brucei), sequence (O15648 whole entry, looked up): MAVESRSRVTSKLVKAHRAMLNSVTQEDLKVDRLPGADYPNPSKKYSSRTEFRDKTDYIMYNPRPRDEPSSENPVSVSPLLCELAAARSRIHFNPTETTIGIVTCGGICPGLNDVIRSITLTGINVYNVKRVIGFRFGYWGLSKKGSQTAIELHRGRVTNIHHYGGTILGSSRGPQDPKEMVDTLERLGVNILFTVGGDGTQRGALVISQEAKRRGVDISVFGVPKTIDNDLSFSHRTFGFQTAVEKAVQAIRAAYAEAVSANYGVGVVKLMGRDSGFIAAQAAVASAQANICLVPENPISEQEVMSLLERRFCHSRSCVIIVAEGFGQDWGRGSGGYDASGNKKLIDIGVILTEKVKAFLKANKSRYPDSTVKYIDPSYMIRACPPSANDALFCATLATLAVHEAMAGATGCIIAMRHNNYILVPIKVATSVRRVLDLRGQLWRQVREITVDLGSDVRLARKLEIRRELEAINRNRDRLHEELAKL

As to `NC(CO)C(=O)NNCc1ccc(O)c(O)c1O` (stereo unspecified), the Potency entry in experiment [1], in [2], in experiment [4], in experiment [6], in [9] and in experiment [14] was “inactive” each time. Besides, the Potency result in [15] and in experiment [16] was “inactive” throughout. Besides, the call in experiment [3], in experiment [5], in experiment [7], in [12] and in [13] was inactive. The Potency in experiment [8] was 4.23 µM (active); in [10], 31.6 µM (active); in experiment [11], 35.5 µM (active).

Turning to `Cc1cc(C(C)(C)C)c(O)c(C)c1CC1=NCCN1`, the Potency result in experiment [1], in [2], in experiment [4], in experiment [17], in experiment [6] and in experiment [18] was “inactive” throughout. For the same compound, the Potency result in experiment [8], in experiment [9], in [10], in [11], in [14] and in experiment [15] was “inactive” each time. Moreover, the Potency entry in [16] is “inactive”. Moreover, the call in experiment [3], in [5], in [7], in experiment [19] and in [13] was inactive.

`CCC1(c2ccccc2)C(=O)NCNC1=O`: the Potency result in experiment [1], in [2], in experiment [4], in experiment [17], in experiment [6] and in experiment [18] was “inactive” in each case. The Potency result in [8], in experiment [9], in experiment [10], in [11], in [14] and in [15] was “inactive” each time. The Potency result in experiment [16] is “inactive”. Also, the compound was classed as inactive in experiment [3], in experiment [5], in experiment [7], in [12], in experiment [19] and in experiment [13].

Regarding `NS(=O)(=O)c1cc2c(cc1Cl)NCNS2(=O)=O`, the Potency result in [1], in experiment [2], in experiment [4], in [6], in experiment [8] and in [9] was “inactive” throughout. Also, the Potency entry in [10], in experiment [11], in experiment [14], in experiment [15] and in experiment [16] was “inactive” each time. Further, the call in experiment [3], in experiment [5], in experiment [7], in experiment [12], in [19] and in experiment [13] was inactive.

For `CN1CCN2c3ccccc3Cc3ccccc3C2C1` (stereo unspecified), the Potency result in experiment [1], in [2], in experiment [4], in experiment [6], in experiment [8] and in experiment [10] was “inactive” throughout. Also, the Potency result in [14] and in experiment [15] was “inactive” in each case. For the same compound, the compound was called inactive in [3], in experiment [5], in [7], in experiment [12], in [19] and in experiment [13].

As to `CC(CCc1ccc(O)cc1)NCCc1ccc(O)c(O)c1` (stereo unspecified), the Potency entry in [1], in experiment [2], in experiment [4], in [17], in [8] and in experiment [9] was “inactive” in each case. In addition, the Potency result in [10], in experiment [14] and in [16] was “inactive” in each case. Moreover, the outcome in experiment [3], in experiment [5], in experiment [7], in [12], in experiment [19] and in experiment [13] was inactive. For the same compound, in experiment [6], the Potency is 5.86 µM (active).

Take `CN1CCN(C2=Nc3cc(Cl)ccc3Nc3ccccc32)CC1`: the Potency result in experiment [1], in [2], in experiment [4], in experiment [17] and in experiment [8] was “inactive” in each case. In addition, the result in experiment [3], in [5], in [12] and in [13] was inactive.

On to `COc1ccc2c(c1)c(CC(=O)O)c(C)n2C(=O)c1ccc(Cl)cc1`, for which the Potency entry in experiment [1], in experiment [2], in [4], in [17], in [6] and in experiment [8] was “inactive” each time. Further, the Potency result in experiment [9], in [10], in experiment [11], in experiment [14] and in experiment [16] was “inactive” throughout. Moreover, the compound was called inactive in experiment [3], in experiment [5], in [7], in experiment [12], in experiment [19] and in [13].

These data come from PubChem BioAssay (NCATS).
